In the library only some 19% were active in any assay of this set; here they are far more common.
TDP1 cell noCPT – qHTS for Inhibitors of human tyrosyl-DNA phosphodiesterase 1 (TDP1): qHTS in cells in absence of CPT | DT40 Tdp1-/- hTDP1 cells, no CPT, ATP luminescence, 48 h | Potency, µM (top dose mostly 46.2 µM), without a hit: at the top dose activity change, negative = growth inhibition, actives largely listed as inhibitors | hit rate 15% among 420,000 | AID 686978, 2013; further: potency means the concentration at half of the fitted maximal effect; on the % scale 0 is the no-effect control and ±100 the full control effect; nearly all actives have a fitted effect of over 55% in size
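Chicken DT40 Tdp1-/- cells complemented with human TDP1, screened without camptothecin (DMSO vehicle only), 400 cells/well. Compounds pin-transferred, cells incubated at 37 °C for at least 48 hr. Growth read as ATP-dependent luminescence (CellTiter-Glo, 30 min at RT).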
Chronic BCR inh – blocks chronic active B-cell receptor signaling; ABC-DLBCL IkBa-CBG/CBR reporter, luminescence ratio, 4 h; Potency, µM (doses to about 46.1 µM), inactives show top-dose activity change, negative = inhibition, most hits filed as inhibitors; hit rate 0.05% among 340,000; AID 493014; active means well fitted inhibition curve with a large enough effect in the signal ratio, with a control signal flat, not every such curve was filed as active; inconclusive means small, poorly fitted or top-dose-only effect, or effect the other way, or a change in a side signal; the % refers to the signal ratio;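 further: potency means the concentration at half of the fitted maximal effect; plate controls were basal doxycycline-induced cells for no effect and cells given 10 µM MG132 for full effect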
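TMD8 human ABC-DLBCL cells with doxycycline-inducible IκBα–green luciferase fusion and unfused red luciferase, in 0.5% FBS medium; compounds up to 46 uM, 4 h at 37C. Green/red luminescence ratio, filter-overlap corrected, fitted to concentration-response curves.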
IL1B secr inh – inhibitors of inflammasome signaling (IL-1 beta secretion). activity change, % at 57.5 µM. hit rate 4.7% among 360,000. AID 743279. THP-1 LPS/ATP IL-1B secretion, AlphaLISA, 16 h; hits give low values; in the data active means activity change below about -50%; inconclusive means mostly about -30% to -49%; further: on the % scale 0 is the no-effect control and ±100 the full control effect
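THP-1 cells pretreated 1 hr with compounds (up to 57.5 uM final), then stimulated with LPS (250 ng/mL final) plus ATP (1.25 mM final); secreted IL-1B measured by AlphaLISA after 16 hr, decreased signal indicating inhibition.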
SW480 rerep – induces DNA re-replication in SW480 colon adenocarcinoma cells | SW480 DNA re-replication, Hoechst DNA content imaging, 48 h | Potency, µM (highest dose often 46.1 µM), without a hit: at the highest dose re-replication activation, usual class: activators | hit rate 1.8% among 340,000; further: potency means the concentration at half of the fitted maximal effect; % of control where 0% means no effect; nearly all actives have a fitted effect of over 55% in size
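Readout is total intensity of Hoechst-stained nuclei, excited at 405 nm and collected at 500-530 nm. Compound treatment lasted 48 hr at 37 C in 5% CO2 before staining.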
TDP1 cell CPT – DT40-hTDP1 cell growth loss with CPT; hit rate 12% among 420,000; chicken DT40 Tdp1-/-;hTDP1 cells + 20 nM CPT, ATP luminescence, 48 h; AID 686979; Potency, µM (series often up to 46.2 µM), inactives show at the top dose activity change, negative = growth inhibition, usual class: inhibitors; further: potency means the concentration at half of the fitted maximal effect; on the % scale 0 is the no-effect control and ±100 the full control effect; nearly all actives have a fitted effect of over 55% in size
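Chicken DT40 Tdp1-/- cells stably complemented with human TDP1 were seeded at 400 cells/well in medium containing 20 nM camptothecin, exposed to pin-transferred compounds, and grown at 37 °C for at least 48 hr. Viability was read as ATP luminescence.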
MCF10A rereplic – DNA re-replication induction in MCF 10a cells. AID 624296. Potency, µM (series often up to 46.1 µM), without a hit: at the highest dose activity, positive = re-replication, usual class: activators. hit rate 2.9% among 350,000. MCF 10A DNA re-replication, Hoechst nuclear intensity, 48 h; further: potency means the concentration at half of the fitted maximal effect; % of control where 0% means no effect; nearly all actives have a fitted effect of over 50% in size
An asterisk follows results filed as active; ? = inconclusive; . = no result shown; ! = a repeat was not active; [ ] = remark or other dose. Unless noted, the call rests on the fitted dose curve; in most records, active means well fitted curve in the direction sought with a large enough effect; inconclusive means small, poorly fitted or top-dose-only effect, or another doubt; inactive means no such curve, though single readings can be large; an effect the other way counts as inactive or inconclusive.

SMILES	TDP1 cell noCPT	Chronic BCR inh	IL1B secr inh	SW480 rerep	TDP1 cell CPT	MCF10A rereplic
CN1CCN(S(=O)(=O)c2cccc(S(=O)(=O)c3ccc(Cl)cc3)c2)CC1	16.4µM*	.	-15.8	-24.7%	?	-2.8%
CCCCNC(=O)c1cccc2c(=O)c(C)c(-c3ccccc3)oc12	?	-3.6%	7.8	-2.9%	?	10.9%
Cc1ccc(CNC(=O)[C@H](C)NC(=O)C2CCN(C(=O)[C@@H]3CCCN3C(=O)OC(C)(C)C)CC2)cc1	-29.6%	17.6%	10.0	-5.1%	-21.8%	7.7%
CCOC(=O)c1c(NC(=O)CSc2nnc(-c3ccc(C)cc3)o2)sc(C(C)=O)c1C	-25.4%	8.1%	-18.6	?	?	?
Cc1cc(C)n2nc(CNC(=O)c3ccc(Cl)cc3)nc2n1	-4.5%	.	.	.	-8.3%	.
COc1ccccc1C(=O)NC(CCSC)C(=O)NNC(=O)c1ccncc1 (configuration not stated)	4.1%	-0.1%	9.3	1.0%	-0.5%	1.2%
COc1cc(C(=O)NCC(c2ccc3c(c2)OCO3)N2CCN(C)CC2)cc(OC)c1OC (configuration not stated)	-10.7%	.	.	.	0.5%	.
Cc1ccc(-c2csc(N3CCC(NS(=O)(=O)c4ccc5c(c4)OCCO5)CC3)n2)cc1	14.6µM*	2.2%	-26.9	-3.2%	?	8.8%
CC(=O)N1c2ccc(S(=O)(=O)N3CCC(C(=O)Nc4cc(C)ccn4)CC3)cc2CC1C (configuration not stated)	?	4.7%	-3.0	116.4%	?	3.4%
CN=C(NC)NCc1ccccc1	6.4%	.	.	.	-0.8%	.
CCOC(=O)N1CCc2c(sc3c2c(=O)n(-c2ccc(Cl)cc2)c(=O)n3CC(=O)c2ccc(F)cc2)C1	20.6µM*	.	.	.	?	.
CCc1nnc(NC(=O)CSc2nnc(CNc3ccc(Cl)cc3)o2)s1	-26.1%	10.8%	35.0	-7.6%	-5.1%	12.0%
Cc1c(C(=O)N2CCN(c3ccccn3)CC2)sc2ncnc(N3CCN(c4ccccc4)CC3)c12	11.6µM*	.	-18.3	0.7%	?	13.3%
CC(C)COc1ccc(C(=O)Nc2scc(-c3ccc(Cl)cc3Cl)c2C(N)=O)cc1	9.2µM*	-14.4%	-2.7	5.0%	16.4µM*	?
O=C(O)c1ccc(N/N=C/c2ccc(-c3ccccc3)cc2)cc1	-6.7%	?	-17.3	20.6µM*	-7.2%	1.3µM*
CCCN(C(=O)c1cc2ccc3cccnc3c2[nH]1)c1ccc(F)cc1	-25.2%	.	.	.	-13.9%	.
COc1ccc(NC(=S)N(CCCN2CCOCC2)Cc2ccccn2)cc1	-2.2%	6.8%	16.4	-15.0%	4.9%	-6.4%
Cc1cc(NC(=O)NCc2ccc3c(c2)CCN3C(=O)c2ccccc2)ccc1Br	16.4µM*	.	.	.	?	.
CCOc1ccc(Cc2n[nH]c(=S)n2Cc2ccccc2)cc1	16.4µM*	-8.1%	-8.6	3.1%	?	-6.9%
Brc1ccc2nc(-c3ccccc3)c(Nc3ccc4c(c3)OCO4)n2c1	-18.3%	.	.	.	-19.2%	.
Oc1cccc(/C=N/N(Cc2ccccc2)c2ccccc2)c1	?	?	-55.2*	?	-25.3%	?
Cc1ccc(-n2nc(C)c3c2C(Br)C(C)(C)CC3=O)nc1 (configuration not stated)	-33.1%	.	0.0	-2.5%	?	?
CCc1ccc(C2NC(=S)NC3=C2C(=O)CCC3)cc1 (configuration not stated)	-18.6%	0.8%	2.3	-0.9%	-5.5%	2.5%
COC(=O)c1ccc(CNC(=O)c2ccc3c(c2)S(=O)(=O)N=C2CCCCCN23)cc1	13.2%	1.0%	0.0	6.3%	2.3%	2.6%
CCCCCCSc1ccc(-c2nc3ccc(C)cn3c2NCc2ccccc2)cc1OC	18.4µM*	11.9%	-52.7*!	?	16.4µM*	83.7%
SMILES	TDP1 cell noCPT	Chronic BCR inh	IL1B secr inh	SW480 rerep	TDP1 cell CPT	MCF10A rereplic
CCCN(CC(=O)Nc1ccccc1OC)C(=O)c1cc2ccccc2o1	-4.3%	-8.6%	23.8	1.7%	1.6%	?
Cc1ccc2[nH]c3c(c2c1)CN(C(=O)CC1(c2ccccc2)CC(=O)N(Cc2cccnc2)C1=O)CC3 (configuration not stated)	16.4µM*	.	.	.	?	.
FC(F)Oc1ccc(-c2csc(NNC3=NCCCCC3)n2)cc1	14.6µM*	?	-93.2*	6.0%	4.61µM*	?
COCCn1nnnc1C(c1ccccc1)N1CCN(Cc2ccc3c(c2)OCO3)CC1 (configuration not stated)	?	-1.5%	-18.1	-1.9%	-10.7%	3.0%
Cc1ccc(NC(=O)CNCCCN2CCOCC2)cc1S(=O)(=O)N1CCCCC1	-1.1%	3.4%	-16.6	-1.3%	?	2.5%
COc1ccc(-c2oc3ccc(N4CCOCC4)cc3c2/C=C/c2ccc(OC)c(OC)c2)cc1	?	7.4%	5.5	?	?	?
COc1cccc(C(=O)Nc2ccccc2C(=O)NC2CC2)c1	-0.3%	4.9%	?	-3.8%	?	-29.0%
Cc1ccc2oc(=O)c(/C=C(\O)c3sc(C)nc3C)nc2c1	23.1µM*	?	24.4	-3.6%	?	15.7%
CCOC(=O)c1cc(CC)sc1NC(=O)C1CC(=O)NN1Cc1ccccc1 (configuration not stated)	16.4µM*	?	-60.3*	11.5%	?	-5.6%
CCCCN(C(=O)c1ccc(C)cc1)c1c(N)n(CCC)c(=O)[nH]c1=O	5.2%	0.1%	5.3	-11.3%	0.8%	-0.9%
COC(=O)C1=C(C)NC(C)=C(C(=O)O[C@@H]2CCCN(Cc3ccccc3)C2)[C@@H]1c1cccc([N+](=O)[O-])c1	10.3µM*	.	?	?	18.4µM*	?
COC(=O)C1=C(C)N(Cc2ccco2)C(=O)C1	-17.5%	0.5%	4.5	-3.5%	-9.1%	4.1%
COc1ccccc1N1CCN(C(=O)CCCN2C(=O)c3cccc4cccc(c34)C2=O)CC1	29.1µM*	12.2%	?	4.3%	16.4µM*	?
O=C(NCc1ccccc1C(F)(F)F)C1CCC(=O)N(C2CC2)C1 (configuration not stated)	-11.7%	0.3%	11.5	-4.4%	-12.0%	-2.7%
O=C1C=C(c2ccc(O)cc2)C[C@@H](c2ccc(Cl)cc2)C1	?	?	-75.4*	-2.6%[9.22 µM]	?	?
COc1ccc(Cn2cc(CN3CC(N4CC=CC4)CS3(=O)=O)nn2)cc1 (configuration not stated)	-11.6%	.	-10.5	.	-4.2%	.
